# Results filed as inconclusive are left out. Active and inactive are the calls of the source.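 How the source made its calls, unless noted: active means growth inhibition above 25% in both replicates, a cutoff set 3 SD above the mean; inconclusive means above 25% in only one replicate; inactive means the rest.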
# How the values were obtained:
# [1] = HUVEC growth inhibition – cell-based, human, primary screen (AID 575;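 active means viability at or below 30% in both replicate assays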;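 further: 100% = median of untreated cell wells with 0.1% DMSO on each plate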); conditions: HUVEC proliferation, CellTiter-Glo luminescence, 72 h; at 10 µM; stronger effect = lower value
# [2] = H69AR cell proliferation blockers – human, duplicate replicates, primary screen (AID 580;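 active means viability at or under a set limit in both replicates, limit being median viability minus 3 SD, cut at about 48% in these data, passing the limit was not always enough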;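 further: 100% = mean luminescence of untreated wells and 0% = no signal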); conditions: H69AR lung tumor cells viability, ATP luminescence, 72 h; at 10 µM; stronger effect = lower value
# [3] = MRP1 drug-resistance reversers in H69AR cells – cell-based, doxorubicin co-treatment, pilot screen (AID 601;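 active means viability loss from added drug above about 55%, and viability with drug at most 40%, in both replicates, limit read from the data, passing the limit was not always enough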); conditions: CellTiter-Glo, 72 h, at 10 µM; for differential viability (reversal): stronger effect = higher value
# [4] = yeast transport mutant growth inhibition pilot in 384-well plates, post-Golgi transport modulator project (AID 636; in the data active means inhibition above about 31%); conditions: absorbance 615 nm, about 18 h, stronger effect = higher value
# [5] = growth suppression of yeast trafficking mutant, preliminary HTS, modulators of trafficking downstream of Golgi apparatus project, 1536-format plate, OD 615 nm (AID 637; in the data active means inhibition above about 30%); conditions: yeast transport mutant growth, absorbance 615 nm, 18 h; stronger effect = higher value
# [6] = S. cerevisiae growth inhibition in permissive medium (OD615), pilot counter-assay for S. cerevisiae lifespan shortening project, permissive growth control (AID 705); conditions: OD615, 24 h, at 10 µM, stronger effect = higher value
# [7] = S. cerevisiae growth inhibition in restrictive medium, OD615, pilot screen, restrictive growth control, yeast lifespan reduction project (AID 706;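 active means growth inhibition above a set limit, 3 SD over mean compound inhibition, in both replicates, cut at about 43% in these data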;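 further: modified DeaD lifespan yeast strain shifted to restrictive glucose medium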); conditions: OD615, 48 h, at 10 µM, stronger effect = higher value
# [8] = doxorubicin toxicity protection in MRP-1 cells – H69AR cells, CellTiter-Glo, duplicate, MRP-1 activator project, pilot screen (AID 807;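 active means viability increase at or above a cutoff of the median across tested compounds plus 3 SD, cut at about 8.5% in these data, passing the limit was not always enough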;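 further: compound pretreatment 18-22 h then 72 h combined with doxorubicin; 0% = doxorubicin alone and 100% = vehicle without doxorubicin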); conditions: H69AR viability with doxorubicin, CellTiter-Glo luminescence; at 10 µM; stronger effect = higher value
# [9] = viability of HCT116 without oncogenic beta-catenin – human colon tumor cells, pilot screen (AID 823;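 active means cell viability at or below a set limit in both duplicate runs, the limit being the all-compound median minus 4 SD, cut at about 23% in these data, passing the limit was not always enough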;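 further: 0% = wells killed by 20 µM Hyamine and 100% = untreated DMSO cell wells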); conditions: HCT116 beta-catenin knockout viability, CellTiter-Glo, 60 h; at 10 µM; stronger effect = lower value
# [10] = viability of PTEN-null HCT116 cells – cell-based, HCT116 clonal line, CellTiter-Glo, pilot screen (AID 824;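 active means viability at or below 27.92% in each of two runs, the all-compound median minus 4 SD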;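 further: 0% = 20 µM Hyamine control and 100% = vehicle cell control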); conditions: HCT116 PTEN-deleted viability, 60 h, at 10 µM, stronger effect = lower value
# [11] = RAM pathway blockade in budding yeast – dse1pr::URA3 reporter, 5-FOA selection, pilot screen (AID 869;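 active means inhibition over a set limit, the all-compound mean plus 3 SD, in both replicate runs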;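 further: 0% = DMSO wells with no growth and 100% = 10 µM 1-NA-PP1 with full growth; RAM network block rescues cells from 5-FOA so hits raise OD615 growth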); conditions: S. cerevisiae dse1pr::URA3 5-FOA growth, OD615, 2 d; at 10 µM; stronger effect = higher value; strain carries analog-sensitive mutant Cbk1 kinase
# [12] = RAM signaling pathway blockade in yeast – S. cerevisiae, Pdr1DBD-CYC8 efflux-inhibited sensitized strain, primary screen (AID 1298;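 active means RAM network inhibition above 8.4% in each of two replicates, 3 SD over the compound average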;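 further: 0% = DMSO untreated cells without growth and 100% = 10 µM 1-NA-PP1 full growth; higher means more yeast growth rescued from 5-FOA killing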); conditions: S. cerevisiae cbk1-as DSE1-URA3 strain, 5-FOA growth OD615, 2 d; at 50 µM; stronger effect = higher value
# [13] = H69AR cells + 2 uM doxorubicin, measured here: viability with 2 uM doxorubicin, stronger effect = lower value
# [14] = H69AR cells, compound alone cytotoxicity
SMILES,viability [1],viability [2],differential viability (reversal) ([3]; H69AR cells + 2 uM doxorubicin),"viability [3, 13] [%]","viability [3, 14] [%]",inhibition [4],inhibition [5],growth inhibition [6],growth inhibition [7],viability increase [8],viability [9],viability [10],inhibition [11],RAM network inhibition [12]
Cc1nnc(N(Cc2ccco2)C(=O)c2cccc(C#N)c2)s1,84.1% (inactive),94.6% (inactive),-3.37% (inactive),97.9,94.6,-1.69% (inactive),-6.35% (inactive),-6.52% (inactive),6.42% (inactive),-0.66% (inactive),103% (inactive),98.5% (inactive),1.8% (inactive),4.13% (inactive)
COc1ccc(-c2nc(N3CCCC3)[nH]c(=O)c2C#N)cc1,97% (inactive),87.9% (inactive),2.17% (inactive),85.8,87.9,-1.45% (inactive),0.79% (inactive),0.51% (inactive),0.48% (inactive),-0.94% (inactive),104% (inactive),90.7% (inactive),1.63% (inactive),3.39% (inactive)
O=C(CN1C(=O)NC(Cc2ccccc2)C1=O)Nc1ccccc1 (configuration not stated),101% (inactive),96.7% (inactive),-0.17% (inactive),96.9,96.7,-1.17% (inactive),-0.63% (inactive),-11.6% (inactive),-16.5% (inactive),1.83% (inactive),97.8% (inactive),94.6% (inactive),1.85% (inactive),0.35% (inactive)
O=C(c1ccc(NS(=O)(=O)c2cccs2)cc1)N1CCCCC1,72.9% (inactive),89.9% (inactive),-7.68% (inactive),97.5,89.9,-2.63% (inactive),-9.05% (inactive),1.61% (inactive),-2.64% (inactive),-1.41% (inactive),93.8% (inactive),96.8% (inactive),0.805% (inactive),1.56% (inactive)
Cc1cc2ncn(C(=O)N3CCOCC3)c2cc1C,95.4% (inactive),92.2% (inactive),7.56% (inactive),84.6,92.2,-2.47% (inactive),-6.03% (inactive),0.665% (inactive),-2.19% (inactive),-1.25% (inactive),97.3% (inactive),97.3% (inactive),1.22% (inactive),4.08% (inactive)
COc1ccccc1NC(=O)N(Cc1ccccc1)c1ccccn1,83.4% (inactive),85.3% (inactive),-5.91% (inactive),91.2,85.3,-5.58% (inactive),-4.92% (inactive),-9.36% (inactive),-2.62% (inactive),0.35% (inactive),87% (inactive),88.6% (inactive),2.24% (inactive),6.47% (inactive)
O=C(NCCc1cccc(Cl)c1)c1cccnc1,87.9% (inactive),103% (inactive),26.5% (inactive),76.8,103,-2.21% (inactive),5.4% (inactive),-1.24% (inactive),10.7% (inactive),-0.51% (inactive),98.9% (inactive),98.3% (inactive),0.32% (inactive),1.21% (inactive)
Cn1ccnc1C(O)c1ccco1 (configuration not stated),101% (inactive),103% (inactive),13.1% (inactive),89.5,103,-5.39% (inactive),1.43% (inactive),-5.51% (inactive),-3.72% (inactive),-0.09% (inactive),102% (inactive),103% (inactive),0.74% (inactive),3.14% (inactive)
CC(c1ccco1)N(C(=O)c1ccc(S(=O)(=O)N2CCCCC2)cc1)c1ccccn1 (configuration not stated),87.5% (inactive),86% (inactive),-8.22% (inactive),94.2,86,-4.03% (inactive),1.27% (inactive),-17.7% (inactive),2.26% (inactive),-4.13% (inactive),97.4% (inactive),–,1.19% (inactive),3.18% (inactive)
COc1cccc(N2CCN(c3c4c(nc5ncnn35)CCC4)CC2)c1,68.7% (inactive),86.9% (inactive),10.4% (inactive),76.5,86.9,-4.55% (inactive),8.73% (inactive),-0.38% (inactive),16.8% (inactive),-1.17% (inactive),77.5% (inactive),92.9% (inactive),0.465% (inactive),4.78% (inactive)
Cc1ccc(C)c(N2C(=O)CN=C2Nc2ccccc2Cl)c1,80.1% (inactive),100% (inactive),21.3% (inactive),78.6,100,-1.95% (inactive),2.54% (inactive),-7.25% (inactive),-0.67% (inactive),-0.31% (inactive),91.5% (inactive),94.4% (inactive),0.715% (inactive),-0.52% (inactive)
CC(C(=O)Oc1ccc2c(c1)OCO2)N1C(=O)c2ccccc2C1=O (configuration not stated),79.5% (inactive),84.3% (inactive),-10.1% (inactive),94.4,84.3,-1.69% (inactive),1.27% (inactive),-0.745% (inactive),13.1% (inactive),-1.6% (inactive),99.3% (inactive),105% (inactive),1.38% (inactive),0.12% (inactive)
CC(=O)Nc1nc(-c2ccccc2)nc(C)c1C(C)=O,103% (inactive),94.4% (inactive),7.1% (inactive),87.3,94.4,0.13% (inactive),-2.22% (inactive),-9.85% (inactive),-7.77% (inactive),-0.66% (inactive),93.4% (inactive),99.5% (inactive),0.585% (inactive),5.92% (inactive)
c1ccc2c(c1)ccc1nnc(-c3ccc4c(c3)OCO4)n12,98.7% (inactive),96% (inactive),4.88% (inactive),91.1,96,-1.82% (inactive),3.33% (inactive),-7.74% (inactive),2.03% (inactive),-5.23% (inactive),93.7% (inactive),90.9% (inactive),1.31% (inactive),1.81% (inactive)
COc1ccc(-c2nn(-c3ccccc3)cc2/C=N/n2cnnc2)cc1OC,79.3% (inactive),79.8% (inactive),-11.2% (inactive),91,79.8,-6.84% (inactive),-0.63% (inactive),2.04% (inactive),17.4% (inactive),-4.33% (inactive),88% (inactive),84% (inactive),-0.92% (inactive),-1.68% (inactive)
Cc1ccc(S(=O)(=O)c2nc(-c3ccco3)oc2SCC(=O)NCC2CCCO2)cc1 (configuration not stated),101% (inactive),92.8% (inactive),6.32% (inactive),86.4,92.8,-0.13% (inactive),-3.02% (inactive),0.025% (inactive),0.35% (inactive),-2.88% (inactive),101% (inactive),104% (inactive),1.47% (inactive),2.72% (inactive)
O=C(NCc1cccs1)C(Cc1ccccc1)NS(=O)(=O)c1cccs1 (configuration not stated),95.7% (inactive),91.7% (inactive),4.5% (inactive),87.2,91.7,-3.16% (inactive),5.08% (inactive),-17.7% (inactive),-8.73% (inactive),-1.46% (inactive),94.3% (inactive),–,1.43% (inactive),4.56% (inactive)
O=C(COC(=O)C1(c2ccccc2F)CCCC1)NC1CCS(=O)(=O)C1 (configuration not stated),118% (inactive),97.2% (inactive),3.27% (inactive),93.9,97.2,-1.69% (inactive),-2.06% (inactive),5.97% (inactive),2.54% (inactive),-0.5% (inactive),99.4% (inactive),95.3% (inactive),0.035% (inactive),3.94% (inactive)
COCCn1c(=O)[nH]c2cc(C(=O)N3CCN(c4ccccc4OC)CC3)ccc2c1=O,110% (inactive),85.8% (inactive),-5.65% (inactive),91.4,85.8,-4.87% (inactive),0.32% (inactive),-3.6% (inactive),-7.11% (inactive),-0.61% (inactive),104% (inactive),99% (inactive),1.2% (inactive),6.96% (inactive)
COC(=O)c1cccc(NC(=O)C2COc3ccccc3O2)c1C (configuration not stated),116% (inactive),100% (inactive),8.78% (inactive),91.4,100,-1.71% (inactive),-6.98% (inactive),-14.9% (inactive),-21.5% (inactive),0.68% (inactive),106% (inactive),99% (inactive),-0.07% (inactive),3.78% (inactive)
CCn1cc(C(=O)NCC2COc3ccccc3O2)c2cc(OC)c(OC)cc2c1=O (configuration not stated),77.5% (inactive),79.3% (inactive),0.385% (inactive),79,79.3,-6.05% (inactive),0.16% (inactive),-11.4% (inactive),-33.2% (inactive),-4.69% (inactive),97.9% (inactive),86.7% (inactive),0.96% (inactive),3.33% (inactive)

# Reference: PubChem BioAssay
